These results are taken from PubChem BioAssay (NCATS).

“And” between values parts separate entries of the source, which are not always exact repeats. Identical values can stand only once. Results filed as inconclusive are left out. A call without a number means that no potency is given here. The source made the active and inactive calls. Calls follow the shape of the dose curve; as a rule, active = well fitted curve in the direction sought with a large enough effect; inconclusive = small, poorly fitted or top-dose-only effect, or another doubt; inactive = no such curve, though single readings can be large; an effect the other way counts as inactive or inconclusive.

Ubiquitin carboxyl-terminal hydrolase 1 (Homo sapiens), sequence (O94782 whole entry, looked up): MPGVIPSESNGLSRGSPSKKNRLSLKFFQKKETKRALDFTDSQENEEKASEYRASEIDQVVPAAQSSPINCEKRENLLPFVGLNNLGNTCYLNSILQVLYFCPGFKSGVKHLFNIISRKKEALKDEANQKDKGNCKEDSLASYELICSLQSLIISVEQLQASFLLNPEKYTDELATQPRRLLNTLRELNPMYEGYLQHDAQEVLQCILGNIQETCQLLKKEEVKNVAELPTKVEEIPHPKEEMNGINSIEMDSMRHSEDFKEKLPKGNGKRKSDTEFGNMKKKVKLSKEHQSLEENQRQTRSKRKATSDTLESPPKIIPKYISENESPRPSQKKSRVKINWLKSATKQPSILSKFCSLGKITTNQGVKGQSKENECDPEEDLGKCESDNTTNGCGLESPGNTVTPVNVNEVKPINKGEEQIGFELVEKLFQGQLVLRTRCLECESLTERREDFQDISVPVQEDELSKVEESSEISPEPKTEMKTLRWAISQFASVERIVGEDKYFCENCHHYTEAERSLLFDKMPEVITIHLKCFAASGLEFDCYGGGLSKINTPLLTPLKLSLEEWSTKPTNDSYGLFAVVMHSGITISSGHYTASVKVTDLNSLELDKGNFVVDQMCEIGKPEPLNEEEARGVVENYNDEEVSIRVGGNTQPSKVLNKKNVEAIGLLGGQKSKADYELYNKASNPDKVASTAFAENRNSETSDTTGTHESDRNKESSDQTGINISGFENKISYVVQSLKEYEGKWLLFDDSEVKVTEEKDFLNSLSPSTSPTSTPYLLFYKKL

Tested on in one experiment: not listed separately
The experiment can be described thus: Inducers of the Endoplasmic Reticulum Stress Response (ERSR) in human glioma: Validation (AID 504836). As to conditions: human glioma cells, ER stress response reporter; series mostly up to 38.3 µM. The essentials: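 ERSR induction read as luciferase luminescence (Bright-Glo, 10 min at room temperature) in stably transfected human U87-MG glioma cells exposed to compounds for 16 h, using GRP78 as sensor.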
As for `CC(=O)Oc1ccccc1C(=O)O`, the Potency entry is “inactive”.
For the compound `C[C@@H](N)C1CCC(C(=O)Nc2ccncc2)CC1` (some centres not stated), the Potency entry is “inactive”.
As to `Clc1ccc(C(c2ccc(Cl)cc2)n2cc[n+](CC(OCc3ccc(Cl)cc3Cl)c3ccc(Cl)cc3Cl)c2)cc1` (configuration not stated), the Potency result was “inactive”.
In the case of `CCc1c(C)[nH]c2c1C(=O)C(CN1CCOCC1)CC2` (configuration not stated), the Potency result is “inactive”.
`CCN(CC)CCn1c(=O)c(Cc2ccc(OC)cc2)nc2ccccc21`: the Potency entry is “inactive”.
As for `C[N+]1(C)C2CC(OC(=O)[C@H](CO)c3ccccc3)CC1C1OC12` (some centres not stated), the Potency result was “inactive”.
`CC(C)(Sc1ccc(CCN(CCCCC2CCCCC2)C(=O)NC2CCCCC2)cc1)C(=O)O`: the Potency result was “inactive”.
As for `C[N+](C)(C)CC(=O)O`, the Potency result was “inactive”.
As to `CC(C)(C)NCC(O)c1ccc(O)c(CO)c1` (configuration not stated), the Potency entry was “inactive”.
Same read-out and setting: under `CC(C[N+](C)(C)C)OC(N)=O` (configuration not stated) stands “inactive”; under `NC(CO)C(=O)NNCc1ccc(O)c(O)c1O` (configuration not stated), “inactive”.
Regarding `NCCCC(N)(C(=O)O)C(F)F` (configuration not stated), the Potency entry is “inactive”.
For the compound `Cc1cccc(C#Cc2ccccc2)n1`, the Potency result is “inactive”.
Still for that read-out and setting: with `CC(C)c1ccc2c(c1)c(SC(C)(C)C)c(CC(C)(C)C(=O)O)n2Cc1ccc(Cl)cc1` the entry was “inactive”.
Regarding `CCOC(=O)C(C)Oc1cccc2c(=O)n(CC(=O)Nc3ccc4c(c3)OCCO4)ccc12` (configuration not stated), the Potency result was “inactive”.
For `CN1C(=O)CC[C@H]1c1cccnc1`, the Potency entry is “inactive”.
Still for that read-out and setting: with `CC1=C(/C=C/C(C)=C/C=C/C(C)=C/C(=O)O)C(C)(C)CCC1` the entry was “inactive”; with `CC(C)C[C@H](NC(=O)[C@@H](O)[C@H](N)Cc1ccccc1)C(=O)O`, “inactive”; with `CCN1CCc2nc(N)oc2CC1`, “inactive”.
With `CS(=O)(=O)Nc1ccc([N+](=O)[O-])cc1Oc1ccccc1`, the Potency entry is “inactive”.

A further experiment has as its target Ubiquitin carboxyl-terminal hydrolase 1 (Homo sapiens) (UniProt O94782). Put plainly: Inhibitors of USP1/UAF1: Pilot qHTS (AID 504865). Also: nearly all actives have a fitted effect of over 35% in size. Also: potency is read from the fitted curve at half-maximal effect. As to conditions: purified USP1/UAF1, Ub-rhodamine cleavage fluorescence; series mostly up to 114 µM. In outline:
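In 50mM HEPES pH 7.8 containing 0.5mM EDTA, 1mM TCEP, 0.1 mg/ml BSA and 0.01% Tween-20, 1nM USP1/UAF1 is exposed to compound for 15 min, then Ub-Rho (150nM final) is added and fluorescence is read over time.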
A general note: qHTS replaces the single test concentration by a dilution series.
`O=C1C(I)=CC(=C(c2cc(I)c(O)c(I)c2)c2ccccc2C(=O)O)C=C1I`: the Potency was 25.1 µM (active).
Regarding `C[N+](C)(C)CC(=O)O`, the Potency entry is “inactive”.
The same measure, in the same setting: under `O=[N+]([O-])c1ccc([As](=O)(O)O)cc1` stands “inactive”; under `Cc1ccc(Cl)c(O)c1`, “inactive”; under `CCC(=O)OC1CCC2C3CCC4=CC(=O)CC[C@@]4(C)C3CC[C@]12C` (some centres not stated), “inactive”.
`C#CC1(O)CCC2C3CCC4=CC(=O)CCC4(C)C3CCC21C` (configuration not stated): the Potency is 50.1 µM (active).
As to `CCCCCCCCCC(CC)c1ccc(S(=O)(=O)O)cc1` (configuration not stated), the Potency was 79.4 µM (active).
For the compound `COC(=O)c1cncn1C(C)c1ccccc1` (configuration not stated), the Potency result was “inactive”.
On to `CN(C)[C@@H]1C(=O)C(C(N)=O)=C(O)[C@@]2(O)C(=O)C3=C(O)c4c(O)cccc4[C@@](C)(O)[C@H]3[C@H](O)[C@@H]12`, for which the Potency result is “inactive”.
As to `CCCCCCCCCCCCCCCC[N+](C)(C)C`, the Potency was 22.4 µM (active) and 31.6 µM (active).
Same read-out and setting: under `CC(=O)OCC1=C(C(=O)O)N2C(=O)[C@@H](N)[C@@H]2SC1` stands “inactive”; under `O=C(O)CCCOc1ccc(Cl)cc1Cl`, “inactive”.
